Experimental data reported in PubChem BioAssay (NCATS).
Records with an inconclusive call do not appear. The source made the active and inactive calls. Unless noted, the call rests on the fitted dose curve.

biological target: Nucleoprotein (Lymphocytic choriomeningitis virus (strain Armstrong)) (UniProt P09992); test: qHTS for Inhibitors of the Functional Ribonucleoprotein Complex (vRNP) of Lymphocytic Choriomeningitis Arenaviruses (LCMV): LCMV Primary Screen - GLuc reporter signal (AID 1347086); conditions: LCMV minigenome vRNP cell assay, Gaussia luciferase reporter; series mostly up to 57.5 µM; activity change, negative = inhibition: at the top concentration; further: nearly all actives have a fitted effect of over 70% in size
On the % scale 0 is the no-effect control and ±100 the full control effect; potency means the concentration at half of the fitted maximal effect.

Sequence of Nucleoprotein (Lymphocytic choriomeningitis virus (strain Armstrong)) (P09992 whole entry, looked up): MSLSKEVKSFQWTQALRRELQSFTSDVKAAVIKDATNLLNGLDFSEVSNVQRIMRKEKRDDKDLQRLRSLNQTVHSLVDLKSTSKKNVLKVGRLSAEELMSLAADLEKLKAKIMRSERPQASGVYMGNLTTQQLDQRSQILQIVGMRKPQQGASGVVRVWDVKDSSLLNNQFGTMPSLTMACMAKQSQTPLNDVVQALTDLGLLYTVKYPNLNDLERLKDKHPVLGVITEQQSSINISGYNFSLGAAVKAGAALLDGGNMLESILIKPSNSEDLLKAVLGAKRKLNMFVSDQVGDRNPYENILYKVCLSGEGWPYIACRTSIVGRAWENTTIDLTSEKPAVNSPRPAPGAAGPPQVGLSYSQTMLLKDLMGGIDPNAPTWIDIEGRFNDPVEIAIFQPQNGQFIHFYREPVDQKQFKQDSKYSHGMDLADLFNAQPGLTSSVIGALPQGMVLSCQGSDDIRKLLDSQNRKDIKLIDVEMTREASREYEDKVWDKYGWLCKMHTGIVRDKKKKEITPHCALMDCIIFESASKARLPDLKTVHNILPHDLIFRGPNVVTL

Question: With `O=S(=O)(CC1CS1)c1ccc(Oc2ccccc2)cc1` (stereo not given) as the compound, how does the “activity change, negative = inhibition” value read?
Answer: 14.1% (inactive)

Question: Which “activity change, negative = inhibition” value does the source give for `Clc1ccc2ncc(-c3cccc(NC4CNC4)n3)n2c1` here?
Answer: 51.6% (inactive)

Question: Which “activity change, negative = inhibition” value does the source give for `CCCCCCCCc1ccc(O)cc1` here?
Answer: 45.2% [at 115 µM] (inactive)

Question: Which Potency does the source give for `CCn1c(-c2nonc2N)nc2cnc(Oc3cccc(NC(=O)c4ccc(OCCN5CCOCC5)cc4)c3)cc21` here?
Answer: 17.2 µM (active)

Question: With `COc1cc(Nc2ncc(F)c(Nc3ccc4c(n3)NC(=O)C(C)(C)O4)n2)cc(OC)c1OC` as the compound, how does the “activity change, negative = inhibition” value read?
Answer: 45.4% (inactive)

Question: Which “activity change, negative = inhibition” value does the source give for `COc1ccc(CC2NCCc3cc(OC)c(OC)cc32)cc1OC` (stereo not given) here?
Answer: -27.3% (inactive)

Question: Which Potency does the source give for `COc1cc2c(cc1OC)[C@@H]1C(=O)c3ccc4c(c3O[C@@H]1CO2)C=CC(C)(C)O4` here?
Answer: 0.243 µM (active)

Question: With `COC1=C[C@@H]2[C@@H]3Cc4ccc(OC)c(O)c4[C@]2(CCN3C)CC1=O` as the compound, how does the Potency read?
Answer: 6.11 µM (active)

Question: With `CC(C)C[C@H](NC(=O)CNC(=O)c1cc(Cl)ccc1Cl)B(O)O` as the compound, how does the Potency read?
Answer: 3.06 µM (active)

Question: Which “activity change, negative = inhibition” value does the source give for `CC(=O)N(C)c1cccc(-c2ccnc3c(C(=O)c4cccs4)cnn23)c1` here?
Answer: -30.5% (inactive)

Question: Which “activity change, negative = inhibition” value does the source give for `O=C(N[C@@H](COc1ccc2[nH]c(=O)[nH]c2c1)c1ccccc1)c1cccn(Cc2ccc(F)c(F)c2)c1=O` here?
Answer: 16.7% (inactive)

Question: Which Potency does the source give for `COC(=O)[C@]12CCC(C)(C)C[C@@H]1[C@@H]1C(=O)C=C3[C@@]4(C)C=C(C#N)C(=O)C(C)(C)[C@@H]4CC[C@@]3(C)[C@]1(C)CC2` here?
Answer: 2.17 µM (active)

Question: For `CCCN(CCC)c1c([N+](=O)[O-])cc(S(N)(=O)=O)cc1[N+](=O)[O-]`, which “activity change, negative = inhibition” value is on record?
Answer: -24.9% [at 115 µM] (inactive)

Question: With `O=c1cccc2n1CC1CNC[C@H]2C1` as the compound, how does the “activity change, negative = inhibition” value read?
Answer: -20.7% (inactive)

Question: Which “activity change, negative = inhibition” value does the source give for `O=C(O)c1ccc(-c2cc3cccnc3c(-c3ccc4nonc4c3)n2)cc1` here?
Answer: 32.1% (inactive)

Question: With `CN(C)c1ccc(Nc2nc(N)n(C(=O)c3c(F)cccc3F)n2)cc1` as the compound, how does the “activity change, negative = inhibition” value read?
Answer: -33.3% (inactive)

Question: Which “activity change, negative = inhibition” value does the source give for `O=[N+]([O-])c1cc([N+](=O)[O-])c2ccccc2c1` here?
Answer: -22.2% [at 115 µM] (inactive)

Question: With `O=[N+]([O-])c1c2ccccc2cc2ccccc12` as the compound, how does the “activity change, negative = inhibition” value read?
Answer: 19.8% [at 115 µM] (inactive)

Question: With `Nc1nc(-c2nn(Cc3ccccc3F)c3ncccc23)nc(N)c1N1CCOCC1` as the compound, how does the “activity change, negative = inhibition” value read?
Answer: -36.1% (inactive)

Question: For `Cn1cc(-c2ccc3nnc(Sc4ccc5ncccc5c4)n3n2)cn1`, which “activity change, negative = inhibition” value is on record?
Answer: 16% (inactive)

Question: With `CC(=Cc1csc(C)n1)[C@@H]1C[C@H]2O[C@]2(C)CCC[C@H](C)[C@@H](O)[C@@H](C)C(=O)C(C)(C)[C@@H](O)CC(=O)O1` as the compound, how does the “activity change, negative = inhibition” value read?
Answer: -63.4% (inactive)

Question: Which Potency does the source give for `Nc1cc(C(F)(F)F)c(-c2cc(N3CCOCC3)nc(N3CCOCC3)n2)cn1` here?
Answer: 0.685 µM (active)

Question: Which “activity change, negative = inhibition” value does the source give for `CC(C)[C@]12O[C@@H]1[C@@H]1O[C@]13[C@]1(O[C@H]1C[C@@H]1C4=C(CC[C@@]13C)C(=O)OC4)[C@H]2O` here?
Answer: -66.3% (inactive)

Question: For `CCc1c(C(=O)C(N)=O)c2c(OCC(=O)O)cccc2n1Cc1ccccc1`, which “activity change, negative = inhibition” value is on record?
Answer: -37.9% (inactive)

Question: For `CC[C@H](CO)Nc1nc(NCc2ccccc2)c2ncn(C(C)C)c2n1`, which “activity change, negative = inhibition” value is on record?
Answer: 4.31% (inactive)

Question: Which “activity change, negative = inhibition” value does the source give for `O=C1CCC[C@@H]2[C@H]3CCCN4CCC[C@@H](CN12)[C@@H]34` here?
Answer: 5.63% (inactive)

Question: For `N#CCNC(=O)c1ccc(-c2ccnc(Nc3ccc(N4CCOCC4)cc3)n2)cc1`, which “activity change, negative = inhibition” value is on record?
Answer: 8.06% (inactive)

Question: Which “activity change, negative = inhibition” value does the source give for `CC(=Cc1csc(C)n1)[C@@H]1C[C@H]2O[C@@H]2CCC[C@H](C)[C@@H](O)[C@@H](C)C(=O)C(C)(C)[C@@H](O)CC(=O)O1` here?
Answer: -43.8% (inactive)

Question: With `CCCCCC[C@H]1C(=O)O[C@H](C)[C@H](NC(=O)c2cccc(NC=O)c2O)C(=O)O[C@@H](C)[C@@H]1OC(=O)CC(C)C` as the compound, how does the Potency read?
Answer: 1.22 µM (active)

Question: For `CC(=O)Nc1sc2c(c1-c1nc3ccccc3s1)CNC2`, which Potency is on record?
Answer: 0.0027 µM (active)

Question: For `O=C1C=CC[C@@H]2[C@H]3CCCN4CCC[C@@H](CN12)[C@@H]34`, which Potency is on record?
Answer: inactive

Question: With `c1cc2ccc3cccc4ccc(c1)c2c34` as the compound, how does the “activity change, negative = inhibition” value read?
Answer: 24.6% [at 115 µM] (inactive)

Question: For `CC[C@H]1C=CC=CC[C@@H](C)[C@H](O)[C@@](C)(O)C(=O)[C@@H](C)[C@H](O)[C@@H](C)C(=O)[C@@H](C)[C@H](O)[C@@H](C)C=CC(=O)O[C@@H]2[C@@H](C)[C@H](CC1)O[C@]1(CC[C@H](C)[C@H](C[C@@H](C)O)O1)[C@H]2C`, which Potency is on record?
Answer: 0.0769 µM (active)

Question: For `C[C@H]1CCCC=CC2C[C@H](O)C[C@@H]2[C@H](O)C=CC(=O)O1` (stereo not given in full), which Potency is on record?
Answer: 0.0109 µM (active)

tested on: not listed separately; test: qHTS of pediatric cancer cell lines to identify multiple opportunities for drug repurposing: Primary screen for TC32 cells (AID 1347089; active means well fitted cell-killing curve with a large enough effect; further: nearly all actives have a fitted effect of over 60% in size); conditions: TC32 Ewing sarcoma viability, CellTiter-Glo luminescence, 48 h; series mostly up to 45.8 µM; activity change, negative = cytotoxic: at the top concentration
In short: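 qHTS, TC32, 48 h drug treatment, CellTiter-Glo luminescence as a proxy for metabolically active cells; primary top concentration 46 µM (MIPE 11-pt, NPC 8-pt); confirmatory 11-pt.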

Question: For `COCC1(CO)C(=O)C2CCN1CC2` (stereo not given), which Potency is on record?
Answer: 20.8 µM (active)

Question: Which “activity change, negative = cytotoxic” value does the source give for `COc1ccc(CC2NCCc3cc(OC)c(OC)cc32)cc1OC` (stereo not given) here?
Answer: 1.24% (inactive)

Question: With `COC1=C[C@@H]2[C@@H]3Cc4ccc(OC)c(O)c4[C@]2(CCN3C)CC1=O` as the compound, how does the “activity change, negative = cytotoxic” value read?
Answer: 6.39% (inactive)

Question: For `CC(C)Oc1cccc(NC(=O)c2ccccc2C(F)(F)F)c1`, which “activity change, negative = cytotoxic” value is on record?
Answer: -1.07% [at 92.2 µM] (inactive)

Question: Which “activity change, negative = cytotoxic” value does the source give for `CC(=O)N(C)c1cccc(-c2ccnc3c(C(=O)c4cccs4)cnn23)c1` here?
Answer: 8.68% (inactive)

Question: Which “activity change, negative = cytotoxic” value does the source give for `O=C(N[C@@H](COc1ccc2[nH]c(=O)[nH]c2c1)c1ccccc1)c1cccn(Cc2ccc(F)c(F)c2)c1=O` here?
Answer: -10.7% (inactive)

Question: Which “activity change, negative = cytotoxic” value does the source give for `O=c1cccc2n1CC1CNC[C@H]2C1` here?
Answer: -7.72% (inactive)

Question: Which “activity change, negative = cytotoxic” value does the source give for `O=[N+]([O-])c1cc([N+](=O)[O-])c2ccccc2c1` here?
Answer: 9.28% [at 92.2 µM] (inactive)

Question: For `O=[N+]([O-])c1c2ccccc2cc2ccccc12`, which “activity change, negative = cytotoxic” value is on record?
Answer: -2.29% [at 92.2 µM] (inactive)

Question: Which Potency does the source give for `Cc1ccccc1-n1c(Cn2cnc3c(N)ncnc32)nc2cccc(C)c2c1=O` here?
Answer: 1.31 µM (active)

Question: For `CC(=Cc1csc(C)n1)[C@@H]1C[C@H]2O[C@]2(C)CCC[C@H](C)[C@@H](O)[C@@H](C)C(=O)C(C)(C)[C@@H](O)CC(=O)O1`, which Potency is on record?
Answer: 0.0037 µM (active)

Question: Which “activity change, negative = cytotoxic” value does the source give for `CCc1c(C(=O)C(N)=O)c2c(OCC(=O)O)cccc2n1Cc1ccccc1` here?
Answer: 5.69% (inactive)

Question: With `CC(=O)O[C@@]12CO[C@H]1C[C@H](O)[C@@]1(C)C(=O)[C@H](O)C3=C(C)[C@@H](O)C[C@@](O)([C@@H](OC(=O)c4ccccc4)[C@@H]21)C3(C)C` as the compound, how does the Potency read?
Answer: 9.3 µM (active)

Question: With `CC(=Cc1csc(C)n1)[C@@H]1C[C@H]2O[C@@H]2CCC[C@H](C)[C@@H](O)[C@@H](C)C(=O)C(C)(C)[C@@H](O)CC(=O)O1` as the compound, how does the Potency read?
Answer: 0.0012 µM (active)

Question: With `c1cc2ccc3cccc4ccc(c1)c2c34` as the compound, how does the “activity change, negative = cytotoxic” value read?
Answer: 4.45% [at 92.2 µM] (inactive)

Question: Which Potency does the source give for `C[C@H]1CCCC=CC2C[C@H](O)C[C@@H]2[C@H](O)C=CC(=O)O1` (stereo not given in full) here?
Answer: 0.0131 µM (active)
